Compound activity as filed in PubChem BioAssay.
The full list was thinned out, with hits kept by preference.
GBA activity up: GBA activity enhancers in patient fibroblasts, primary screen, cell-based | Lysosomal acid glucosylceramidase (Homo sapiens), P04062 | L444P Gaucher fibroblasts, 4-MU-glucoside fluorescence, 3 days | activation, % at 10 µM | actives 0.44% (n = 30,000); in the data active = activation above about 65%
Large screens that a line does not name were inactive.

O=C(C1Cc2ccccc2CN1S(=O)(=O)c1cccs1)N1CCCCCC1 (centres undefined)	none
O=C(O)CC(NC(=O)OCc1ccccc1)c1ccccc1 (centres undefined)	none
CCC(c1nnc(SCc2nc3ccccc3s2)n1Cc1ccccc1)N(C)C (centres undefined)	none
C/C(=N\O)c1ccc2c3ccccc3n(C)c2c1	GBA activity up 77
Cc1cccc(NC(=O)C2CC(O)CN2C(=O)OCc2ccccc2)c1 (centres undefined)	none
C/C=C/c1ccc(Oc2nnnn2-c2ccc(C(N)=O)cc2)c(OC)c1	none
CCC(Sc1nc(C)cc(=O)[nH]1)C(=O)Nc1nnc(C)s1 (centres undefined)	none
COCc1cc(C)nc(SCC(=O)Nc2ccccc2C)c1C#N	none
O=C1OCCN1CCN(CN1C(=O)CCC1=O)CN1C(=O)CCC1=O	none
CC(=O)N1CCc2cc(Br)cc(S(=O)(=O)NCCCN3CCCC(C)C3)c21 (centres undefined)	none
CCOCCCn1c(=N)c(C(=O)NCc2ccc3c(c2)OCO3)cc2c(=O)n3ccccc3nc21	none
CCOC(=O)Cn1cc(C(=O)c2cccs2)c2ccccc21	none
COc1ccc(N(C(=O)COc2ccccc2)C2C=CS(=O)(=O)C2)cc1 (centres undefined)	none
CC(=O)N1CCN(S(=O)(=O)c2ccc(S(=O)(=O)NCC(C)C)cc2)CC1	none
O=C(Nc1nnc(C2CCCC2)s1)C1CCN(S(=O)(=O)c2ccc(Cl)cc2)CC1	none
O=C(CSc1nnc(-c2ccc(Cl)cc2)o1)N1CCN(c2ccccc2)CC1	none
CCNC(=O)CC1C(=O)N(c2ccc(F)cc2)C(=O)N1CCC(C)C (centres undefined)	none
CC(=O)N1CCc2cc(Br)cc(S(=O)(=O)NCCN3CCCCC3C)c21 (centres undefined)	GBA activity up 78
CC(=O)n1c2ccccc2c2c1c1ccccc1n2C	none
CCOc1ccc(-c2noc(-c3ccncc3)n2)cc1OCC	GBA activity up 228
Cn1cc(/C(Cc2ccccc2)=N\O)c2ccccc21	none
Cc1ccc(S(=O)(=O)N2CCCN(S(=O)(=O)C3CCS(=O)(=O)C3)CC2)cc1 (centres undefined)	none
C=CCn1c(-c2c[nH]c3ccccc23)n[nH]c1=S	GBA activity up 67
O=S(=O)(NCc1csc(-c2cccnc2)n1)c1ccc2c(c1)OCCO2	GBA activity up 109
O=C(O)c1ccc2cccc(Cl)c2c1O	none
Cc1nc2ccccc2nc1OCC(=O)Nc1cc(C(F)(F)F)ccc1N1CCOCC1	none
CCN1CCN(C(c2ccc(OC)c(OC)c2)c2nnnn2C(C)(C)C)CC1 (centres undefined)	GBA activity up 140
COC(=O)c1cn(C(=O)c2cccs2)c2ccccc12	GBA activity up 89
FC(F)(F)c1ccc(N2CCOCC2)c(Nc2nc3ccccc3n3cnnc23)c1	GBA activity up 75
CCCN(CCC)S(=O)(=O)c1ccc(C(=O)Nc2nnc(CSC)o2)cc1	none
Cn1c(/C(C#N)=C(\O)c2ccc(S(=O)(=O)N3CCCCC3)cc2)nc2ccccc21	GBA activity up 71
COc1ccc(/C(O)=C(\C#N)c2nc3ccccc3n2C)cc1OC	none
O=C(CCCn1c(=S)[nH]c2ccc(Br)cc2c1=O)N1CCN(c2ccccn2)CC1	none
C=CCn1c(-c2ccco2)n[nH]c1=S	none
CC(C)CC1N=C2c3ccccc3N=C(SCc3cc(=O)n4ccccc4n3)N2C1=O (centres undefined)	none
CC(C)n1c(SCC(N)=O)nc2c1c(=O)[nH]c(=O)n2C	none
CC(=O)c1ccc(N2CCN(C(=O)c3ccc(NC(=O)C4CCCO4)cc3)CC2)cc1 (centres undefined)	none
CCOC(=O)NC(CC(=O)O)c1ccc(OCC)cc1 (centres undefined)	GBA activity up 81
C/C(N)=C(/C#N)C(=O)CSc1nc2ccc(C)cc2[nH]1	none
CS(=O)(=O)N1CCCC(C(=O)NCCCN2CCOCC2)C1 (centres undefined)	none
CCn1cc(C(=O)Nc2cc3c(cc2NC(C)=O)OCCO3)c(=O)c2ccc(C)nc21	none
CCOC(=O)C1=C(C)OC(N)=C(C#N)C1c1c(C)nn(-c2ccccc2)c1Cl (centres undefined)	none
CCOC(=O)c1ccc(NC(=O)CSc2nnc(C)n2-c2ccccc2)cc1	none
